Data on 39 compounds can be found in PubChem BioAssay (NCI).

Compounds without any hit were thinned out: in the full panel of roughly 83,000, 20% have a hit.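 Negative percent growth values reflect cell death: -40 means 40% of the cells present at the start died, and -100 means all died.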 Values without a mark were called inactive. Active and inactive are the calls of the source. Rule for the calls: active = growth percent below 10; inactive = the rest.

In one assay the test system is TK-10 renal. Kind of assay: NCI-60 one-dose screen, 48 h (100 = growth as untreated, 0 = no growth, -100 = all killed). As to conditions: 10 µM unless noted.
For `Cc1ccc2c(C3C(C#N)=C(N)Oc4cc5ccccc5cc43)cc(=O)oc2c1` (stereo not given), the growth was 47.6%.

For `Oc1ccc(Cl)cc1Sc1cc(Cl)ccc1O`, the growth was 104%.

For the compound `CCc1cccc(-c2ccccc2)c1`, the growth is 106%.

For the compound `CCCCNc1cc(C(=O)O)cc(S(N)(=O)=O)c1Oc1ccccc1`, the growth was 104%.

With `CC(C)Cn1cnc2c3ccccc3nc(NCn3nc(-c4cc(Cl)cc(Cl)c4Cl)oc3=S)c21`, the growth is 108%.

On to `Clc1ccc2c(c1)nnn1c3ncccc3c(Br)c21`, for which the growth was 78.8%.

Regarding `Cc1ccc(-c2nc3c(N=Nc4ccc(S(N)(=O)=O)cc4)c(N)nn3c(N)c2C#N)cc1`, the growth was 65.8%.

For `O=C(C[n+]1ccccc1Cl)c1ccc2c(c1)CCCC2`, the growth was 92.8%.

Consider `COc1ccc(C2CC(c3cc(Cl)c(C)cc3OC)=NN2c2ccc(S(N)(=O)=O)cc2)cc1OC` (stereo not given), for which the growth was 113%.

In the case of `CCN(CC)c1ccc(C2CC(c3cc(OC)c(OC)c(OC)c3)=NN2)cc1` (stereo not given), the growth is 77.8%.

Consider `COC(=O)CCCNS(=O)(=O)c1cc(C(=O)Nc2ccc(NC(=O)c3cc(S(=O)(=O)NCCCC(=O)OC)c(O)c(O)c3O)cc2)c(O)c(O)c1O`, for which the growth was 94.9%.

Turning to `CC(NCCC(c1ccccc1)c1ccccc1)c1ccccc1` (stereo not given), the growth was 57.5%.

For `CC/C(=C(\CC)c1ccc(OCCN(CC)CC)cc1)c1ccc(OCCN(CC)CC)cc1`, the growth is 48.6%.

Regarding `Cc1ccc(N(CC2=NCCN2)c2cccc(O)c2)cc1`, the growth was 102%.

With `COc1ccc(C[C@H](N)C(=O)N[C@@H]2[C@@H](CO)OC(n3cnc4c(N(C)C)ncnc43)[C@@H]2O)cc1` (stereo not given in full), the growth is -75.7% (active).

For the compound `CC1=C2C(=C[C@@](C)(CO)[C@@H]2OC(=O)N(C)CCN(C)C(=O)OC(C)(C)C)C(=O)[C@](C)(O)C12CC2`, the growth is 68.1%.

`CC(=O)N1N=C(CCC(=O)c2nc3ccc([N+](=O)[O-])cc3[nH]2)OC1c1ccc(O)cc1` (stereo not given): the growth is 113%.

`CC1CCc2cc(F)cc3c(=O)c(C(=O)O)cn1c23` (stereo not given): the growth was 103%.

In the case of `OCCOCC(F)(F)F`, the growth is 116%.

Take `O=C(O)c1cn(C2CC2)c2cc(N3CCN(C(=O)CSc4nc(NS(=O)(=O)c5ccccc5)cc(=O)[nH]4)CC3)c(F)cc2c1=O`: the growth was 118%.

Consider `c1coc(CSc2ncnc3nc[nH]c23)c1`, for which the growth was 125%.

As for `CN(C)CC/C=C1\c2ccccc2Sc2ccc(Cl)cc21`, the growth was 75.8%.

With `O=C(COc1ccc(Cl)cc1)N1CCN(Cc2ccc3c(c2)OCO3)CC1`, the growth was 116%.

As for `COc1cc(NS(=O)(=O)c2ccc(N)cc2)ncn1`, the growth was 130%.

For `COC(OC)C1(c2ccccc2)NC(=O)NC1=O` (stereo not given), the growth was 101%.

`CC(=O)Nc1ccc(OC(=O)c2ccccc2O)cc1`: the growth is 128%.

For `COc1cccc(C2CC(c3cc(OC)c(OC)c(OC)c3)=NN2)c1` (stereo not given), the growth is 106%.

As to `COc1cc(C(=O)N2CCN(C(=O)c3cc(OC)c(OCc4ccccc4)cc3N)CC2)c(N)cc1OCc1ccccc1`, the growth was 131%.

In the case of `COc1cc2c(cc1OCCCCC(=O)Nc1ccc(-c3nc4ccccc4s3)cc1)N=C[C@@H]1CCCN1C2=O`, the growth is -0.417% (active).

For the compound `C=C1C(=O)O[C@H]2[C@H]1CC/C(COC(=O)c1cccc3ccccc13)=C\CC[C@@]1(C)O[C@@H]21`, the growth was -73.1% (active).

`COc1ccccc1S(=O)(=O)Nc1ccc2c3c(cc(-c4ccoc4)nc13)C(=O)N2C`: the growth was 37.5%.

In the case of `C=C1c2c(Cl)ccc(O)c2C(O)=C2C(=O)[C@]3(O)C(O)=C(C(N)=O)C(=O)[C@@H](N(C)C)[C@@H]3[C@@H](O)[C@H]12`, the growth is 7.64% (active).

Turning to `CN1C(=O)C2(SCC(C(=O)NCC(=O)OC(C)(C)C)N2C(=O)C2CCCCC2)c2ccccc21` (stereo not given), the growth is 103%.

Consider `COc1ccc(/C=C/C(=O)c2ccc(-n3cc(CN4CCN(c5cc6c(cc5F)c(=O)c(C(=O)O)cn6C5CC5)CC4)nn3)cc2)cc1OC`, for which the growth is 80%.

In the case of `O=C(Nc1ccc(Cl)c(Cl)c1)Nc1ccc(Cl)c([N+](=O)[O-])c1`, the growth is -0.585% (active).

With `Cc1cc[n+](CCCC[n+]2ccc(C)cc2)cc1`, the growth was 107%.

Consider `Cc1cn(C2CC(F)C(CO)O2)c(=O)[nH]c1=O` (stereo not given), for which the growth is 91.9%.

In the case of `COc1cc2ncnc(Oc3ccc(NC(=O)Nc4ccc(C5(C#N)CCCC5)cc4)c4ccccc34)c2cc1OC`, the growth is 24.1%.

With `COC(=O)Nc1nc2ccc(Sc3ccccc3)cc2[nH]1`, the growth is 65.6%.

Another assay has as its system ACHN renal. The assay is described as above. Particulars: 10 µM unless noted.
For `Cc1ccc2c(C3C(C#N)=C(N)Oc4cc5ccccc5cc43)cc(=O)oc2c1` (stereo not given), the growth is 50.6%.

With `Oc1ccc(Cl)cc1Sc1cc(Cl)ccc1O`, the growth is 90.1%.

In the case of `CCc1cccc(-c2ccccc2)c1`, the growth was 108%.

On to `CC(C)Cn1cnc2c3ccccc3nc(NCn3nc(-c4cc(Cl)cc(Cl)c4Cl)oc3=S)c21`, for which the growth was 97.6%.

Regarding `Clc1ccc2c(c1)nnn1c3ncccc3c(Br)c21`, the growth is 78.4%.

For the compound `O=C(C[n+]1ccccc1Cl)c1ccc2c(c1)CCCC2`, the growth was 105%.

As for `COc1ccc(C2CC(c3cc(Cl)c(C)cc3OC)=NN2c2ccc(S(N)(=O)=O)cc2)cc1OC` (stereo not given), the growth was 84%.

`CCN(CC)c1ccc(C2CC(c3cc(OC)c(OC)c(OC)c3)=NN2)cc1` (stereo not given): the growth was 75.3%.

With `COC(=O)CCCNS(=O)(=O)c1cc(C(=O)Nc2ccc(NC(=O)c3cc(S(=O)(=O)NCCCC(=O)OC)c(O)c(O)c3O)cc2)c(O)c(O)c1O`, the growth was 109%.

`CC/C(=C(\CC)c1ccc(OCCN(CC)CC)cc1)c1ccc(OCCN(CC)CC)cc1`: the growth is 42.5%.

For `CC1=C2C(=C[C@@](C)(CO)[C@@H]2OC(=O)N(C)CCN(C)C(=O)OC(C)(C)C)C(=O)[C@](C)(O)C12CC2`, the growth was -52.5% (active).

As for `CC(=O)N1N=C(CCC(=O)c2nc3ccc([N+](=O)[O-])cc3[nH]2)OC1c1ccc(O)cc1` (stereo not given), the growth is 106%.

With `OCCOCC(F)(F)F`, the growth was 108%.

With `O=C(O)c1cn(C2CC2)c2cc(N3CCN(C(=O)CSc4nc(NS(=O)(=O)c5ccccc5)cc(=O)[nH]4)CC3)c(F)cc2c1=O`, the growth is 102%.

Regarding `c1coc(CSc2ncnc3nc[nH]c23)c1`, the growth was 106%.

Take `COC(OC)C1(c2ccccc2)NC(=O)NC1=O` (stereo not given): the growth was 108%.

Turning to `COc1cccc(C2CC(c3cc(OC)c(OC)c(OC)c3)=NN2)c1` (stereo not given), the growth is 94.3%.

Take `COc1cc(C(=O)N2CCN(C(=O)c3cc(OC)c(OCc4ccccc4)cc3N)CC2)c(N)cc1OCc1ccccc1`: the growth was 159%.

For the compound `COc1cc2c(cc1OCCCCC(=O)Nc1ccc(-c3nc4ccccc4s3)cc1)N=C[C@@H]1CCCN1C2=O`, the growth was 1.84% (active).

`C=C1C(=O)O[C@H]2[C@H]1CC/C(COC(=O)c1cccc3ccccc13)=C\CC[C@@]1(C)O[C@@H]21`: the growth is -100% (active).

As to `COc1ccccc1S(=O)(=O)Nc1ccc2c3c(cc(-c4ccoc4)nc13)C(=O)N2C`, the growth was 70.6%.

For the compound `CN1C(=O)C2(SCC(C(=O)NCC(=O)OC(C)(C)C)N2C(=O)C2CCCCC2)c2ccccc21` (stereo not given), the growth was 99.8%.

For `O=C(Nc1ccc(Cl)c(Cl)c1)Nc1ccc(Cl)c([N+](=O)[O-])c1`, the growth was 1.36% (active).

Regarding `Cc1cc[n+](CCCC[n+]2ccc(C)cc2)cc1`, the growth was 104%.

In the case of `Cc1cn(C2CC(F)C(CO)O2)c(=O)[nH]c1=O` (stereo not given), the growth is 83.7%.

Take `COc1cc2ncnc(Oc3ccc(NC(=O)Nc4ccc(C5(C#N)CCCC5)cc4)c4ccccc34)c2cc1OC`: the growth was 29.3%.
